# From PubChem BioAssay AID588507 (Broad Institute, 2011)
# Calls of active or inactive are those of the source. No rule for the calls is given here.
# Assay: compound effect on GFP reporter cells – imaging, dry powder samples, counter-screen for PrP inhibitor project, dose response (AID 588507)
# Conditions: max activity: measured here: maximum activity across titration, at 0.0195 µM
structure (smiles),measurement,value
COc1cc(SC)ccc1C(=O)Nc1nc2ccccc2[nH]1,max activity,451%
same,outcome,inactive
